Screening data (PubChem)
Most compounds without a hit are left out; they make up all but 1.7% or so of the library.
BJeLR viability: kills HRASV12-expressing BJeLR cells | 0.17% of 300,000 active | inhibition, % (concentration not given with the values) | AID 1554 | BJeLR (HRASV12) viability, CellTiter-Glo ATP luminescence, 48 h; in the data active = inhibition above about 50%
VHR inh abs: blocks human VHR1 dual specificity phosphatase; P51452; recombinant VHR phosphatase, pNPP absorbance; inhibition, % at 13.3 µM; 0.52% of 290,000 active; AID 1654; in the data active = inhibition above about 50%
Target sequence (P51452 whole entry, looked up): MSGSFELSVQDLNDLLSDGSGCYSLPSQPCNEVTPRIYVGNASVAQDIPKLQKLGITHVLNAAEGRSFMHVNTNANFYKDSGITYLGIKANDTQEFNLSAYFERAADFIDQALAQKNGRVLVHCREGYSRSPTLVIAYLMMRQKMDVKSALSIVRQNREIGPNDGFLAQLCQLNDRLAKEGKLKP
BH1578 lux ind: inducers of Vibrio cholerae quorum light production without autoinducers. V. cholerae BH1578 lux reporter, luminescence, 6 h. activation, % at 18.7 µM. 0.16% of 350,000 active; in the data active = activation mostly above about 9.7%, no sharp cut-off
SARS 3CLpro inh: SARS-CoV 3CLpro protease inhibition; P0C6X7; recombinant SARS-CoV 3CLpro, quenched FRET peptide cleavage; inhibition, % at 6 µM; 0.14% of 290,000 active; in the data active = inhibition above about 12%
MazEF act: MazEF (E. coli) toxin RNase activation. 0.32% of 350,000 active. activation, % at 20 µM. FAM/BHQ RNA-DNA oligo cleavage fluorescence, 5 h; in the data active = activation above about 50%
Target sequence (P0AE70 whole entry, looked up): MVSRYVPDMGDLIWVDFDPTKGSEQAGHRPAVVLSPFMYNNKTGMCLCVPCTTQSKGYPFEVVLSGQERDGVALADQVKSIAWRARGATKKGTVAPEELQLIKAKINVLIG
PfHsp40 yeast: compounds rescuing yeast from Plasmodium falciparum HSP40 toxicity. AID 504582. growth rescue, % at 12.5 µM. S. cerevisiae expressing PfHsp40, growth rescue, ATP luminescence. 0.68% of 340,000 active; in the data active = growth rescue above about 28%, passing the limit was not always enough;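 also: yeast W303a lacking pdr1 and pdr3 grown in galactose medium; growth measured after three days at 30 °C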
Numbers without * were called inactive.

`COc1ccc(C(=O)NNC(=O)CSc2nnc(-c3cccnc3)o2)cc1` gave BJeLR viability -4.7, VHR inh abs -4.8, BH1578 lux ind inactive, SARS 3CLpro inh -2.7, MazEF act 1.8 and PfHsp40 yeast -0.7.
Screening Nc1nc2c(C(=O)N3CCOCC3)nnn2c2ccccc12 returned BJeLR viability -1.3, VHR inh abs 26.9, BH1578 lux ind inactive, SARS 3CLpro inh -4.0, MazEF act 7.4 and PfHsp40 yeast -0.6.
O=C(COc1cccc2c1CCN(Cc1ccccc1F)C2=O)N1CCOCC1 was read as BJeLR viability 6.1, VHR inh abs 28.6 and SARS 3CLpro inh 5.6.
O=C(Nc1c[nH]c(=O)[nH]c1=O)c1cccc(F)c1 was read as BJeLR viability -4.0, VHR inh abs -3.3, BH1578 lux ind inactive, SARS 3CLpro inh -5.2, MazEF act 10.3 and PfHsp40 yeast -2.7.
Screening O=C(N/N=C/c1cc2c3c(c1O)CCCN3CCC2)c1ccccc1O returned BJeLR viability 53.3*, VHR inh abs 8.1, BH1578 lux ind -0.3, SARS 3CLpro inh 2.8, MazEF act -32.1 and PfHsp40 yeast 175.6*.
Cc1ccc(C(=O)N2CCN(c3ccc(NC(=O)c4cccnc4)cc3)CC2)cc1 was read as BJeLR viability -4.1, VHR inh abs 15.9, BH1578 lux ind -0.4, SARS 3CLpro inh 3.3, MazEF act 3.8 and PfHsp40 yeast -0.4.
`COc1ccccc1OCCC(=O)OCC(=O)Nc1ccc2c(c1)OCO2` gave MazEF act 8.8 and PfHsp40 yeast -3.0.
For O=C(O)c1ccccc1NC(c1ccccc1)c1ccc2cccnc2c1O (configuration not stated) the results were BH1578 lux ind -1.1, MazEF act -18.8 and PfHsp40 yeast 322.0*.
For O=C(CNC(=O)c1cccc(S(=O)(=O)N2CCc3ccccc32)c1)Nc1ccccc1Br the results were BH1578 lux ind inactive, MazEF act -5.0 and PfHsp40 yeast 1.1.
Screening CCCCNc1c(-c2ccc(-c3ccc(OC)cc3)c(OC)c2)nc2ccccn12 returned BH1578 lux ind inactive, MazEF act 1.1 and PfHsp40 yeast 251.1*.
Screening COc1ccc(C(=O)OCC(=O)NC(=O)NC2CCCC2)cc1OC returned BH1578 lux ind -0.3, MazEF act -8.0 and PfHsp40 yeast -1.0.
For Cc1ccccc1C(=O)N1CCC(C(=O)N2CCN(c3ncccn3)CC2)CC1 the results were BH1578 lux ind -2.0, MazEF act 4.3 and PfHsp40 yeast -1.3.
Screening Cc1nc2c(Cl)cc(Cl)cc2[nH]1 returned BJeLR viability 0.0, VHR inh abs 18.9, BH1578 lux ind inactive, SARS 3CLpro inh 2.7, MazEF act 4.4 and PfHsp40 yeast 33.3*.
Screening COc1ccc2cnn(-c3ccc(OC(F)(F)F)cc3)c(=O)c2c1OC returned BJeLR viability 2.8, VHR inh abs 6.1, BH1578 lux ind 0.9, SARS 3CLpro inh 3.1, MazEF act 10.4 and PfHsp40 yeast 10.3.
Screening COc1cc([N+](=O)[O-])cc(/C=N/NC(=O)c2cc(C)nc3ccccc23)c1O returned BJeLR viability 1.5, VHR inh abs 17.2, BH1578 lux ind -0.7, SARS 3CLpro inh -0.8, MazEF act 1.8 and PfHsp40 yeast 32.1*.
Screening Cc1cccc(N2CCN(S(=O)(=O)c3ccc4c(c3)CCN4C(=O)CCC(=O)O)CC2C)c1 (configuration not stated) returned BJeLR viability -4.3, VHR inh abs 54.5*, BH1578 lux ind -0.2, SARS 3CLpro inh -1.2, MazEF act -1.4 and PfHsp40 yeast 1.5.
O=C(NNC(=O)c1cc2ccccc2cc1O)Nc1ccccc1F was read as BJeLR viability -0.9, VHR inh abs 23.6, BH1578 lux ind -0.1, SARS 3CLpro inh 2.8, MazEF act 4.5 and PfHsp40 yeast 119.9*.
O=C(Nc1cccc(-c2ccc(N3CCOCC3)nn2)c1)c1ccccc1 was read as BJeLR viability -6.5, BH1578 lux ind inactive, MazEF act 11.7 and PfHsp40 yeast 1.2.
Screening Cc1cccc(C(=O)Nc2cccc(-c3cnc4ccccc4n3)c2)c1 returned BJeLR viability 8.6, VHR inh abs -10.9, BH1578 lux ind inactive, SARS 3CLpro inh -2.4, MazEF act 53.3* and PfHsp40 yeast 0.7.
`COc1cc(OC)cc(C(=O)N[C@H](C(=O)OCC(=O)c2ccc(C)c([N+](=O)[O-])c2)C(C)C)c1` gave BH1578 lux ind -1.9, MazEF act 3.6 and PfHsp40 yeast -0.3.
For Oc1ccc(Br)cc1-c1nc2cnccn2c1NC1CCCCC1 the results were BJeLR viability -6.8, VHR inh abs 14.6, BH1578 lux ind inactive, SARS 3CLpro inh 2.5, MazEF act -5.8 and PfHsp40 yeast 93.8*.
Screening CC1=Nc2ccccc2/C1=C\c1nc(-c2ccc(F)cc2)oc1O returned BJeLR viability 11.6, VHR inh abs 9.9, BH1578 lux ind -2.2, SARS 3CLpro inh 6.1, MazEF act active and PfHsp40 yeast 0.8.
Screening CC(C)=CCc1c(O)ccc(C(=O)Cc2ccccc2)c1O returned BJeLR viability 0.4, VHR inh abs -3.4, BH1578 lux ind -0.6, SARS 3CLpro inh -1.1, MazEF act 11.2 and PfHsp40 yeast 611.1*.
For O=C(OCCN1CCN(c2ncc(C(F)(F)F)cc2Cl)CC1)c1ccc(Cl)cc1 the results were BJeLR viability -6.0, VHR inh abs -10.9, SARS 3CLpro inh 3.4, MazEF act -14.0 and PfHsp40 yeast 1.7.
`CC(C)Oc1ccccc1C1CC(=O)Nc2cc3c(cc21)OCCO3` (configuration not stated) gave BJeLR viability 64.4*, VHR inh abs 25.4, BH1578 lux ind -0.3, SARS 3CLpro inh 7.6, MazEF act -5.1 and PfHsp40 yeast 0.0.
Screening CC1CCCCN1C(=S)Nc1ccc(S(=O)(=O)N2CCCCC2)cc1 (configuration not stated) returned BH1578 lux ind inactive and MazEF act -4.6.
C[C@@H]1CN(c2c(F)c(F)c3c(=O)c(C(=O)O)cn(C4CC4)c3c2F)C[C@H](C)N1 was read as BJeLR viability 16.4, VHR inh abs 58.2*, BH1578 lux ind -1.2, SARS 3CLpro inh -3.8, MazEF act 7.4 and PfHsp40 yeast 0.8.
COc1ccc2cnn(-c3ccccc3)c(=O)c2c1OC was read as BJeLR viability -6.5, VHR inh abs -5.1, BH1578 lux ind inactive, SARS 3CLpro inh -3.9, MazEF act -2.6 and PfHsp40 yeast 65.5*.
Screening COc1cccc(CN2CC(C(=O)NCCc3nccs3)CCC2=O)c1 (configuration not stated) returned BH1578 lux ind -4.8 and MazEF act -1.2.
